Data: PubChem BioAssay (NCI)
Compounds without any hit were thinned out: in the full panel of roughly 83,000, 20% have a hit.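 For each line, cells grew in 96-well plates with the test compound present at a single concentration for 48 hours.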 The source made the active and inactive calls. The calls were made as follows: active = growth percent below 10; inactive = the rest.

What was measured:
Assay in all cases: NCI-60 one-dose screen, 48 h (100 = growth as untreated, 0 = no growth, -100 = all killed)
[1] = tested on: SK-MEL-2 melanoma; details: 10 µM unless noted
[2] = tested on: EKVX NSCLC; details: 10 µM unless noted
[3] = tested on: SN12C renal; details: 10 µM unless noted
[4] = tested on: UO-31 renal; details: 10 µM unless noted
[5] = tested on: TK-10 renal; details: 10 µM unless noted
[6] = tested on: ACHN renal; details: 10 µM unless noted
[7] = tested on: CAKI-1 renal; details: 10 µM
[8] = tested on: CCRF-CEM leukemia; details: 10 µM unless noted
[9] = tested on: MOLT-4 leukemia; details: 10 µM unless noted
[10] = tested on: SR leukemia; details: 10 µM unless noted
[11] = tested on: RPMI-8226 leukemia; details: 10 µM unless noted
[12] = tested on: OVCAR-8 ovarian; details: 10 µM unless noted
[13] = tested on: OVCAR-5 ovarian; details: 10 µM unless noted
[14] = tested on: OVCAR-4 ovarian; details: 10 µM unless noted
[15] = tested on: SK-OV-3 ovarian; details: 10 µM unless noted
[16] = tested on: IGROV1 ovarian; details: 10 µM unless noted
[17] = tested on: OVCAR-3 ovarian; details: 10 µM unless noted
[18] = tested on: HS 578T breast; details: 10 µM unless noted
[19] = tested on: NCI/ADR-RES ovarian; details: 10 µM unless noted
[20] = tested on: A498 renal; details: 10 µM unless noted

Measured: growth

COc1ccc(Cn2cc3c(c2-c2cc(OC)c(OC)c(OC)c2)CCCc2cnoc2-3)cc1
inactive: [1] 54.9% | [2] 40.2% | [3] 36.3% | [4] 30.7% | [5] 67.5% | [6] 36.3% | [7] 19.6% | [8] 15.8% | [10] 13.4% | [11] 23.4% | [12] 43% | [13] 34.9% | [14] 62.3% | [15] 58% | [16] 22.1% | [18] 22.1% | [19] 15.5%
active: [9] 8.85% | [17] 4.45%

CSc1ccc(/C(=N/N=C(N)N)c2ccccc2)cc1
active: [17] 2.28%
inactive: [1] 58.7% | [2] 48.1% | [3] 27.9% | [4] 35.1% | [5] 63.9% | [6] 28.6% | [7] 42% | [8] 10.6% | [9] 22.3% | [10] 19.7% | [11] 17.9% | [12] 29.5% | [13] 48.3% | [14] 67.2% | [15] 66.2% | [16] 21.8% | [18] 31.8% | [19] 40.3%

CCNC(=O)Oc1ccc(/C(=C(/C)c2ccccc2)c2ccc(OCCN3CCCC3)cc2)cc1
inactive: [1] 93.3% | [2] 77.3% | [3] 78.2% | [4] 61% | [5] 102% | [6] 86% | [7] 79.9% | [8] 64% | [9] 51.7% | [10] 32.3% | [11] 33% | [12] 89.5% | [13] 82.3% | [14] 81.7% | [15] 95.8% | [16] 80.5% | [17] 76.6% | [18] 78.4% | [19] 76.3%

COc1cc(-c2noc(C[C@@H](NC(=O)OCc3ccccc3)C(C)C)n2)cc(OC)c1OC
inactive: [1] 99.3% | [2] 96.9% | [3] 90.1% | [4] 89.8% | [5] 96.1% | [6] 102% | [7] 100% | [8] 99.9% | [9] 93.9% | [10] 95% | [11] 106% | [12] 100% | [13] 97.3% | [14] 102% | [15] 94.5% | [16] 99.5% | [17] 110% | [18] 97.2% | [19] 104%

COc1ccc(CCN2C(=O)/C(=C/c3nc(CO)cs3)SC2=S)cc1
inactive: [1] 96.9% | [2] 95.2% | [3] 83.6% | [4] 34% | [5] 61.6% | [6] 72.7% | [7] 63.4% | [8] 67.6% | [9] 87.5% | [10] 60.4% | [11] 17.7% | [12] 97.5% | [13] 102% | [14] 91.8% | [15] 97.9% | [16] 91.4% | [17] 54.2% | [18] 106% | [19] 95.7%

O=C1c2c(c3c4cc(O)ccc4oc3c3[nH]c4ccccc4c23)C(=O)N1O
active: [1] -71.6% | [4] -40.1% | [6] -5.43% | [7] -16.5% | [20] -9.95% | [8] 1.62% | [9] 4.76% | [11] 4.71% | [15] -17% | [18] -8.67%
inactive: [2] 66.6% | [3] 17.1% | [5] 31.1% | [12] 12.1% | [13] 72.5% | [14] 22% | [19] 40.7%

CC1(C)CC[C@]2(C(=O)N3CCCN(CC#N)CC3)CC[C@]3(C)C(=CC[C@@H]4[C@@]5(C)CC[C@H](O)C(C)(C)[C@@H]5CC[C@]43C)[C@H]2C1
inactive: [1] 76.8% | [2] 91.2% | [3] 59.6% | [4] 63.7% | [5] 81.7% | [6] 59% | [7] 43.7% | [20] 39.8% | [8] 18.2% | [9] 19.1% | [11] 19.9% | [12] 55.7% | [13] 84.1% | [14] 86.7% | [16] 66.1% | [18] 78.8% | [19] 57.2%
